This experiment can be described thus: HEK293T viability reduction – cell-based, ATP luminescence, dry powder, Set3, 50 µM top, cytotoxicity control, dose response (AID 743135).

Inconclusive results are not listed. Values without a mark were called inactive. Activity calls are given as the source filed them.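 How the source made its calls: active means fitted drop in cell viability signal with half-maximal potency at most twice the top valid dose; inconclusive means flat fit with a 30 to 70% drop, or poor fit; inactive means opposite direction, flat within 30%, or potency beyond limit.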

For `Cc1c(C(=O)O)sc2nc(/C=C/C3CC3)[nH]c(=O)c12`, the molecule was called inactive.

Take `Cc1c(C(=O)O)sc2nc(/C=C/c3ccc4ccccc4c3)[nH]c(=O)c12`: the outcome was inactive.

Regarding `Cc1c(C(=O)O)sc2nc(/C=C/c3ccc(O)cn3)[nH]c(=O)c12`, the activity change, negative = cytotoxicity is 6.21% [at 1.2 µM].

`Cc1c(C(=O)O)sc2nc(/C=C/c3cccc(C(=O)O)c3)[nH]c(=O)c12`: the outcome was inactive.

With `COc1cccc(/C=C/c2nc3sc(C(=O)O)c(C)c3c(=O)[nH]2)c1`, the molecule was called inactive.

Take `Cc1c(C(=O)O)sc2nc(/C=C/c3cccc(OC(F)(F)F)c3)[nH]c(=O)c12`: the molecule was called inactive.

As to `Cc1c(C(=O)O)sc2nc(/C=C/c3cc4ccccc4cn3)[nH]c(=O)c12`, the molecule was classed as inactive.

Regarding `Cc1c(C(=O)O)sc2nc(/C=C/c3cccc(F)c3)[nH]c(=O)c12`, the call was inactive.

`Cc1c(C(=O)O)sc2nc(/C=C/c3cnc4ccccc4c3)[nH]c(=O)c12`: the molecule was classed as inactive.

As for `Cc1c(C(=O)O)sc2nc(/C=C/c3cccnc3N)[nH]c(=O)c12`, the activity change, negative = cytotoxicity is -17.4% [at 12 µM].

Regarding `Cc1c(C(=O)O)sc2nc(/C=C/c3ccnc4ccccc34)[nH]c(=O)c12`, the molecule was called inactive.

`Cc1c(C(=O)O)sc2nc(/C=C/c3cccc(O)c3)[nH]c(=O)c12`: the result was inactive.

Take `Cc1c(C(=O)O)sc2nc(/C=C/c3cccc(=O)[nH]3)[nH]c(=O)c12`: the molecule was called inactive.

Consider `Cc1c(C(=O)O)sc2nc(/C=C/C=C/c3ccccc3)[nH]c(=O)c12`, for which the result was inactive.

On to `Cc1c(C(=O)O)sc2nc(CCc3cccc(O)c3)[nH]c(=O)c12`, for which the outcome was inactive.

With `Cc1c(C(=O)O)sc2nc(/C=C/c3cccc(N4CCNCC4)c3)[nH]c(=O)c12`, the result was inactive.

On to `Cc1c(C(=O)O)sc2nc(/C=C/c3cccc(C(F)(F)F)c3)[nH]c(=O)c12`, for which the molecule was classed as inactive.

In the case of `Cc1c(C(=O)O)sc2nc(/C=C/c3ccccc3)[nH]c(=O)c12`, the call was inactive.

For the molecule `Cc1c(C(=O)O)sc2nc(/C=C/c3cccc(N)c3)[nH]c(=O)c12`, the result was inactive.

Consider `Cc1c(C(=O)O)sc2nc(/C=C/c3cccc(N4CCOCC4)n3)[nH]c(=O)c12`, for which the molecule was classed as inactive.

For `Cc1c(C(=O)O)sc2nc(/C=C/c3ccc(N)nc3)[nH]c(=O)c12`, the call was inactive.

Turning to `Cc1c(C(=O)O)sc2nc(/C=C/c3ccccc3O)[nH]c(=O)c12`, the molecule was classed as inactive.

`Cc1c(C(=O)O)sc2nc(/C=C/c3ccc4cc[nH]c4c3)[nH]c(=O)c12`: the molecule was classed as inactive.

In the case of `Cc1c(C(=O)O)sc2nc(/C=C/c3ccc4[nH]ccc4c3)[nH]c(=O)c12`, the molecule was called inactive.

In the case of `Cc1c(C(=O)O)sc2nc(/C=C/c3cccnc3)[nH]c(=O)c12`, the molecule was called inactive.

For `Cc1c(C(=O)O)sc2nc(/C=C/c3ccc4[nH]ccc4n3)[nH]c(=O)c12`, the activity change, negative = cytotoxicity is -5.92% [at 12 µM].

On to `Cc1c(C(=O)O)sc2nc(/C=C/c3cccc(C(N)=O)c3)[nH]c(=O)c12`, for which the molecule was called inactive.

As to `Cc1c(C(=O)O)sc2nc(/C=C/c3cccc([N+](=O)[O-])c3)[nH]c(=O)c12`, the result was inactive.

For `Cc1c(C(=O)O)sc2nc(/C=C/c3ccccn3)[nH]c(=O)c12`, the molecule was classed as inactive.

These data come from PubChem BioAssay AID743135 (Broad Institute, 2013).
